# Measurements as given in PubChem BioAssay (NCI).
# Compounds without any hit were thinned out: in the full panel of roughly 83,000, 20% have a hit.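 Plates (96-well) were seeded with cells, treated with compound at one concentration, and incubated for 48 hours before percent growth was determined.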 A number with no mark means an inactive call. The source made the active and inactive calls. The calls were made as follows: active = growth percent below 10; inactive = the rest.
# What was measured:
# Assay in all cases: NCI-60 one-dose screen, 48 h (100 = growth as untreated, 0 = no growth, -100 = all killed)
# Conditions in all cases: 10 µM unless noted
# DU-145 prostate = test system: DU-145 prostate
# K-562 leukemia = test system: K-562 leukemia
# MALME-3M melanoma = test system: MALME-3M melanoma
# MDA-MB-231 breast = test system: MDA-MB-231 breast
# RXF 393 renal = test system: RXF 393 renal
# SF-268 CNS = test system: SF-268 CNS
# SF-295 CNS = test system: SF-295 CNS
# SF-539 CNS = test system: SF-539 CNS
# UACC-257 melanoma = test system: UACC-257 melanoma
# M14 melanoma = test system: M14 melanoma
# HCT-15 colon = test system: HCT-15 colon
# HT29 colon = test system: HT29 colon
# SNB-75 CNS = test system: SNB-75 CNS
# SNB-19 CNS = test system: SNB-19 CNS
# U251 CNS = test system: U251 CNS
# PC-3 prostate = test system: PC-3 prostate
# SK-MEL-5 melanoma = test system: SK-MEL-5 melanoma
# LOX IMVI melanoma = test system: LOX IMVI melanoma
# SK-MEL-28 melanoma = test system: SK-MEL-28 melanoma
# UACC-62 melanoma = test system: UACC-62 melanoma
SMILES,growth (DU-145 prostate),growth (K-562 leukemia),growth (MALME-3M melanoma),growth (MDA-MB-231 breast),growth (RXF 393 renal),growth (SF-268 CNS),growth (SF-295 CNS),growth (SF-539 CNS),growth (UACC-257 melanoma),growth (M14 melanoma),growth (HCT-15 colon),growth (HT29 colon),growth (SNB-75 CNS),growth (SNB-19 CNS),growth (U251 CNS),growth (PC-3 prostate),growth (SK-MEL-5 melanoma),growth (LOX IMVI melanoma),growth (SK-MEL-28 melanoma),growth (UACC-62 melanoma)
CCc1ncnc2c1ccn2C(C)c1ccc(OC)c(F)c1 (centres undefined),82.3%,11.5%,74.9%,56.7%,76.5%,63.2%,36%,70.6%,40%,36.3%,39.2%,14%,35.8%,53.2%,35.3%,53.8%,33%,45.3%,66.5%,
C=C1C(=O)O[C@H]2[C@H]1CC/C(COC(=O)NCc1ccc(Cn3c(=O)sn(CCCCC)c3=O)cc1)=C\CC[C@@]1(C)O[C@@H]21,9.23% (active),1.16% (active),-14.5% (active),31.1%,11.6%,78.6%,102%,46.5%,47.1%,2.8% (active),16.8%,-33.4% (active),74.4%,85.9%,52%,46.4%,91.6%,-11.6% (active),47%,
COc1cc2c(c(OC)c1OC)CCC(c1cccc(C(=O)Nc3cccc(Cl)c3)c1)O2 (centres undefined),81%,38.2%,75.2%,25.7%,66.9%,72.1%,65%,77.6%,74.5%,62.1%,75.2%,63.6%,63.7%,76.5%,72.4%,34%,63%,65.2%,78.1%,
O=C(NCc1ccc(Cl)cc1Cl)C1CCC(=O)N1c1cccs1 (centres undefined),108%,108%,96.3%,96.5%,109%,100%,90.8%,93.6%,90.8%,104%,96.5%,89.9%,77.6%,99.9%,89.4%,87.4%,102%,89.1%,93.4%,
NC(=O)c1cccc(-n2ccc3cc(NC(=O)c4ccc(N5CCOCC5)c(C(F)(F)F)c4)ccc32)n1,60.8%,36.6%,65.4%,49.6%,-21.1% (active),66.8%,-52.1% (active),-15.4% (active),74.6%,66.5%,33.8%,14.3%,52.8%,70.7%,,34.5%,49.7%,64.4%,64.7%,50.9%
O=C(/C=C/c1ccccc1)Nc1ncc(Cc2ccccc2Cl)s1,26.9%,12.6%,53.8%,40.3%,-7.17% (active),71.6%,-2.76% (active),-16.3% (active),77.1%,8.18% (active),16%,6.09% (active),15.8%,30.5%,,25.8%,34.3%,21.3%,55.7%,34.1%
Cn1ccnc1C(=O)/C=C/c1ccc(C(=O)Nc2ccc(Cl)cc2)cc1,10.9%,2.13% (active),51.5%,1.85% (active),-57.1% (active),0.451% (active),27.3%,-73.4% (active),51.6%,6.17% (active),-13.2% (active),2.78% (active),-3.04% (active),-3% (active),,-6.8% (active),32.3%,-84.8% (active),62.4%,16.6%
CCOC(=O)n1cc(-c2nonc2-c2cn(C(=O)OCC)c3ccc(Br)cc23)c2ccccc21,93.9%,78%,83%,74%,94.2%,82%,72.4%,98.4%,93.6%,78.8%,76.8%,76.1%,73.1%,93.5%,,69%,82.3%,74.6%,100%,58.7%
O=C(Cn1cc(CSc2nc3ccccc3o2)nn1)Nc1ccc(F)cc1F,124%,107%,106%,112%,103%,115%,106%,106%,103%,108%,107%,128%,103%,101%,120%,101%,98.4%,108%,114%,
C=CC(=O)N1CCN(c2cccc(Oc3nccc(Nc4nnc(-c5ccc(Br)cc5)s4)n3)c2)CC1,78.5%,22.2%,65.2%,75.2%,74.7%,74.8%,55.8%,72.7%,80.6%,44.9%,40.3%,53.1%,69.3%,57.3%,,61.1%,42.7%,59%,67.1%,37%
COc1ccc2c(c1)c(-c1nc(-c3c[nH]c4ccncc34)cs1)cn2C,-68% (active),-60.8% (active),-92.9% (active),-81.8% (active),-83.8% (active),-78.7% (active),-76.1% (active),-96.9% (active),-79% (active),-84% (active),-54.2% (active),-72.1% (active),-97.5% (active),-58.9% (active),,-81.1% (active),-97.4% (active),-93.3% (active),-95.7% (active),-75.8% (active)
O=c1c2cnn(-c3ccccc3)c2n2c(CN3CCOCC3)nnc2n1-c1ccccc1,105%,88.2%,124%,106%,119%,104%,98.6%,99.2%,101%,98.2%,101%,74.9%,98%,106%,,78.2%,102%,96.9%,107%,98%
O=C(/C=C/c1ccco1)Nc1ncc(Cc2cccc(C(F)(F)F)c2)s1,10.5%,4.59% (active),5.43% (active),25.5%,-8.57% (active),33.2%,-20.5% (active),-39.8% (active),25.4%,-10.2% (active),10.9%,3.46% (active),-1.69% (active),34.3%,5.08% (active),17%,12.5%,5.43% (active),46.4%,
O=C1c2ccc3c4c5ccc(c24)C(=O)N1CCCOCCCCOCCCNCc1ccc(cc1)CNCCCOCCCCOCCCN(C3=O)C5=O,8.84% (active),-19.3% (active),-90.7% (active),-11.7% (active),30.3%,2.25% (active),91.5%,-85.7% (active),-78.9% (active),-85.3% (active),-41% (active),-18.7% (active),98.1%,-2.17% (active),-78.3% (active),6.2% (active),-99.9% (active),-87.8% (active),-24.1% (active),
O=C(Nc1nc2cc(C(=O)N3CCN(C(c4ccccc4)c4ccccc4)CC3)ccc2o1)c1ccc(NC2CCCCC2)c([N+](=O)[O-])c1,61.9%,47%,68.7%,75%,74.9%,58.2%,42.1%,59.9%,62.2%,58.2%,35.1%,,71.7%,48.3%,32.5%,53.9%,49.7%,45.5%,66.5%,45.8%
Cc1ccc(CNc2ccc3nc(CCC4CCCCC4)[nH]c3c2)cc1,71.8%,5.06% (active),22.4%,53.1%,36.2%,71.2%,61.1%,64.6%,66.8%,37.4%,12.7%,,79.7%,58.4%,29.8%,38.5%,-19.5% (active),50.1%,38.5%,32.9%
